Molecules are shown by their SMILES. Out of some 360,000 compounds screened, about 6,000 (1.7%) were called active. Where a call stands in place of a potency, no number is given. Another 8% or so got no clear call; they are omitted. The call rests on the fitted dose curve; in most records, active means well fitted cell-killing curve with a large enough effect; inconclusive means small, poorly fitted or top-dose-only effect, or effect the other way; inactive means flat fitted curve, though single readings scatter. The full list was thinned out, with actives kept by preference.
Potency means the concentration at half of the fitted maximal effect.

The nature of the assay: qHTS for induction of synthetic lethality in tumor cells producing 2HG: qHTS for the HT-1080-NT fibrosarcoma cell line.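 Further: NT is the 2HG producing partner of a matched IDH1 knockdown line; nearly all actives have a fitted effect of over 55% in size.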 To be noted: HT-1080-NT fibrosarcoma viability, CellTiter-Glo ATP luminescence, 48 h; series mostly up to 46.1 µM. Summed up:
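A 48-hour cytotoxicity screen used HT-1080-NT cells plated 2 hours before compound delivery. ATP-based CellTiter-Glo luminescence measured viability, normalized to DMSO and no-cell controls.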
For the compound `CCCCNC(=O)C[C@@H]1C[C@@]2(C(=O)OCC)CCC=C2N(Cc2cccc3ccccc23)C1=O`, the Potency result was “inactive”.

For `COc1ccc(C(=O)NCC2CCCO2)cc1S(=O)(=O)NCc1ccc(Cl)cc1` (stereo unspecified), the Potency result is “inactive”.

Take `Cc1cccc(S(=O)(=O)N(C)C[C@@H]2OCc3cnnn3CCCC(=O)N([C@H](C)CO)C[C@@H]2C)c1`: the Potency result is “inactive”.

For the compound `CC(=O)C[C@@H]1OC[C@H](C)N1S(=O)(=O)c1ccc(C)cc1`, the Potency entry is “inactive”.

In the case of `CCCCn1nnnc1C1(C)CCC(=O)N1Cc1ccc(OC)c(OC)c1` (stereo unspecified), the Potency result was “inactive”.

As for `CCCCC[C@@H]1C=C(C(=O)OCC)[C@H](c2ccccc2)N1S(=O)(=O)c1ccc(C)cc1`, the Potency result was “inactive”.

Turning to `CN(C)CCCOc1ccc(-c2ccc3nccn3c2)cn1`, the Potency result was “inactive”.

In the case of `CN1CCN(C(=O)c2ccc(NC(=O)c3ccc(Br)o3)cc2)CC1`, the Potency entry is “inactive”.

On to `CCC(C)CN1C(=O)CSCC1(C)C(=O)NCc1ccccc1` (stereo unspecified), for which the Potency entry was “inactive”.

In the case of `CCCCN1C(=O)C(CC(=O)NCc2cccs2)CC(C(=O)N2CCCCCC2)=C1C` (stereo unspecified), the Potency entry is “inactive”.

For the compound `CC(C)C[C@H]1CNC(=O)C(=O)N1C[C@@H]1CCCN1C[C@H](Cc1ccccc1)N1C[C@H](CC(C)C)N(CC2CCCCCC2)C(=O)C1=O`, the Potency result was “inactive”.

Take `CCOC(=O)[C@]12CCC=C1N(CCC1=CCCCC1)C(=O)[C@H](CC(=O)NCc1ccc(C)o1)C2`: the Potency entry was “inactive”.

For `COC(=O)C[C@H]1C=C[C@@H](NS(=O)(=O)c2ccc(C)cc2)[C@@H](CO)O1`, the Potency result was “inactive”.

As for `CCCC(=O)Nc1nc2ccc(NC(=O)c3cccnc3)cc2s1`, the Potency was 6.31 µM (active).

Turning to `CC[C@@H]1CC2=C(C(=O)OC(C)(C)O2)[C@@H](CC)O1`, the Potency entry is “inactive”.

In the case of `CCOC1=C2CN(S(=O)(=O)c3ccc(C)cc3)[C@H](c3cccs3)C[C@H]2[C@H]2C(=O)N(c3ccccc3)C(=O)[C@H]2C1`, the Potency result was “inactive”.

As to `O=C1COc2ccc(S(=O)(=O)Nc3ccc(OC(F)(F)F)cc3)cc2N1`, the Potency entry is “inactive”.

Turning to `CC1(Oc2cccc(F)c2)CCN(Cc2ccccc2OC(F)F)C1` (stereo unspecified), the Potency entry is “inactive”.

With `CN1CCN(CCCCOc2cccc3ccccc23)CC1`, the Potency result is “inactive”.

As to `CCCCCCNC(=O)O[C@]12C[C@@H](C(=O)OC)[C@@H](C(=O)OC)C[C@@]1(O)CN(S(=O)(=O)c1ccc(C)cc1)C2`, the Potency result is “inactive”.

For `O=S1(=O)CC(N2CCN(CCO)CC2)CN1Cc1cn(Cc2ccc(Cl)cc2)nn1` (stereo unspecified), the Potency result was “inactive”.

On to `CC(C)(C)c1ccc(/C=C/C(=O)Nc2ncccn2)cc1`, for which the Potency entry is “inactive”.

Consider `COc1ccc2sc(-c3ccc(S(C)(=O)=O)cc3)c(C#Cc3cncn3C)c2c1`, for which the Potency is 20.6 µM (active).

With `O=S(=O)(Nc1ccc(O)c2ccccc12)c1ccc(OC(F)(F)F)cc1`, the Potency was 23.1 µM (active).

`O=C(c1ccc(C(F)(F)F)cc1)N1CCC(=O)N([C@H](COCc2ccccc2)Cc2ccccc2)CC1`: the Potency result is “inactive”.

For the compound `CN(C)c1cccc(NC(=O)c2ccc(-c3ccc(F)c(F)c3)c3ccoc23)c1`, the Potency entry was “inactive”.

`O=C(c1cc2cc(F)ccc2[nH]1)N1CCN(c2ccc(F)cc2)CC1`: the Potency result was “inactive”.

As to `O=C(OC1CC2CC1[C@H]1CCCCN1C2=O)N1CCOCC1` (stereo partly specified), the Potency result is “inactive”.

As to `CSc1ccccc1NC(=O)COC(=O)CCCOc1ccc(C)cc1`, the Potency result is “inactive”.

As to `CCOC(=O)C1=CC[C@@H](c2ccccc2)N(S(=O)(=O)c2ccc(C)cc2)[C@H]1c1cccc(OC)c1`, the Potency result was “inactive”.

As for `COc1ccc(S(=O)(=O)N2CCC(C(=O)NCCC(=O)NCCc3cccc(F)c3)CC2)cc1`, the Potency result was “inactive”.

Regarding `CN1CCN(C(=O)c2ccc(-c3cc4nc(NCc5cccnc5)n(C)c(=O)c4s3)cc2)CC1`, the Potency entry is “inactive”.

Consider `Cc1ccc(NC(=S)N(CCCN2CCCC2)Cc2cccn2Cc2ccc(Cl)cc2)cc1`, for which the Potency is 23.1 µM (active).

As for `CCCCCC(O)c1cccc(OCc2ccc3ccccc3n2)c1` (stereo unspecified), the Potency was 14.6 µM (active).

With `C=CCC[C@H](CCCCC)OC(=O)/C=C/[C@H](O)[C@@H](O)C[C@@H](O)CC=C`, the Potency result was “inactive”.

Turning to `O=S1(=O)CC(N2CCN(c3ccccn3)CC2)CN1Cc1ccc(F)cc1` (stereo unspecified), the Potency entry is “inactive”.

Regarding `CCOC(=O)c1c(C)[nH]c2c1-c1ccccc1C(=O)C2=O`, the Potency is 2.91 µM (active).

Turning to `O=C1NC[C@@H](CCCCN2CCN(CCc3ccc(O)cc3)C(=O)C2=O)N(CC2CCCCC2)C1=O`, the Potency result was “inactive”.

As for `COc1ccc(Nc2cc(=O)oc3ccccc23)cc1`, the Potency is 7.31 µM (active).

Turning to `C[C@@H]1CN([C@@H](C)CO)C(=O)c2cc(Br)cnc2O[C@H]1CN(C)Cc1ccc(-c2ccccc2)cc1`, the Potency entry is “inactive”.

As to `CCCCOCCCNC(=O)C[C@@H]1C[C@@]2(C(=O)OCC)CCCC=C2N(CCC2=CCCCC2)C1=O`, the Potency was 16.4 µM (active).

As to `C=C(C)COc1ccc(-c2n[nH]c(C)c2-c2ccccc2)c(O)c1`, the Potency was 20.6 µM (active).

Turning to `O=C(CNC(=O)N1CC(=O)Nc2ccccc21)Nc1ccc(Br)cc1F`, the Potency entry is “inactive”.

Regarding `COc1cccc(OCC(=O)NCCS(=O)(=O)N2CCN(c3ccccc3)CC2)c1`, the Potency entry is “inactive”.

As for `O=Cc1cn(CCOc2ccc(F)cc2)c2ccccc12`, the Potency result is “inactive”.

Turning to `Cc1cccc(CN2CCC(CNC(=O)Nc3ccc(F)c(Cl)c3)CC2)c1`, the Potency was 16.4 µM (active).

As for `O=C(N/N=C/c1ccc(Cl)cc1)c1nc2ccc([N+](=O)[O-])cc2c(=O)[nH]1`, the Potency entry is “inactive”.

For the compound `CC1(C(=O)NCc2ccc3c(c2)OCO3)CCN1C(=O)Cc1cccc2ccccc12` (stereo unspecified), the Potency entry was “inactive”.

Turning to `Cc1ccnc(SC2CC(=O)N(c3ccccc3)C2=O)n1` (stereo unspecified), the Potency entry was “inactive”.

Consider `CCC(C)Sc1nc2c(c(=O)[nH]c(=O)n2C)n1CC(O)COc1cccc2ccccc12` (stereo unspecified), for which the Potency entry is “inactive”.

For `COc1ccccc1NC(=O)/C=C/C(N)=O`, the Potency was 8.91 µM (active).

As for `CCCCN1CC(C)(C)[C@H](CC(=O)Nc2ccc(Br)cc2)C1=O`, the Potency entry was “inactive”.

Turning to `CCOc1ccc2[nH]c(=O)c(CN(Cc3nnnn3Cc3ccccc3)CC3CCCO3)cc2c1` (stereo unspecified), the Potency was 6.31 µM (active).

For the compound `CC(=O)Nc1ccc(S(=O)(=O)N(C)c2nc3ccccc3nc2Cl)cc1`, the Potency result is “inactive”.

On to `Nc1ncnc2c1ncn2[C@@H]1O[C@H](CNC(=O)[C@H](N)Cc2cccnc2)[C@@H](O)[C@H]1O`, for which the Potency result was “inactive”.

`CCCCNC(=O)c1nc(C2CCN(S(=O)(=O)c3ccc(F)c(F)c3)CC2)oc1-c1cccc(C(F)(F)F)c1`: the Potency entry was “inactive”.

As to `CCOC(=O)N1CCN(S(=O)(=O)c2ccc(OC)cc2)CC1`, the Potency result was “inactive”.

In the case of `CCOC1=C2[C@@H](CN(S(=O)(=O)c3ccc(C)cc3)[C@H]2c2ccccc2F)[C@H]2C(=O)N(Cc3ccccc3)C(=O)[C@H]2C1`, the Potency result is “inactive”.

Consider `O=c1cc(CN2CCCCCCC2)c2c(ccc3ccccc32)o1`, for which the Potency entry is “inactive”.

`COc1cc(F)ccc1-c1cc(C(=O)NCC2CCCCC2)[nH]n1`: the Potency entry is “inactive”.

In the case of `CN(/N=C/c1ccccc1)C(=S)c1ccccc1`, the Potency result was “inactive”.

The record behind these values is PubChem BioAssay AID686970 (National Center for Advancing Translational Sciences (NCATS), 2013).
